Reference: PubChem BioAssay (EPA / NIEHS)
Active and inactive are the calls of the source. How the source made its calls: active means hit-call score of the fitted dose curve at least 0.9, where 1 is the maximum; inactive means score below 0.9.

Assays:
[1] = ATG_CRE_CIS: Attagene CIS-FACTORIAL HepG2 Assay for human cAMP Responsive Element (CRE) binding protein 3 (AID 2282926); details: HepG2 CRE cis-reporter, Attagene multiplexed mRNA; actives raise or lower the signal
In short: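 Capillary electrophoresis of 6-FAM-labelled, HpaI-digested PCR products quantified reporter transcripts. These came from HepG2 transiently transfected with cis-element reporters and exposed to test chemicals for 24 hours, with DMSO defining baseline activity.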

[2] = biological target: CCAAT/enhancer-binding protein beta (Homo sapiens) (UniProt P17676); assay: ATG_C_EBP_CIS: Attagene CIS-FACTORIAL HepG2 Assay for human CCAAT/Enhancer Binding Protein (C/EBP) beta (AID 2282927); details: HepG2 Attagene cis-factorial transcription factor reporter; actives raise or lower the signal
Sequence of CCAAT/enhancer-binding protein beta (Homo sapiens) (P17676 whole entry, looked up): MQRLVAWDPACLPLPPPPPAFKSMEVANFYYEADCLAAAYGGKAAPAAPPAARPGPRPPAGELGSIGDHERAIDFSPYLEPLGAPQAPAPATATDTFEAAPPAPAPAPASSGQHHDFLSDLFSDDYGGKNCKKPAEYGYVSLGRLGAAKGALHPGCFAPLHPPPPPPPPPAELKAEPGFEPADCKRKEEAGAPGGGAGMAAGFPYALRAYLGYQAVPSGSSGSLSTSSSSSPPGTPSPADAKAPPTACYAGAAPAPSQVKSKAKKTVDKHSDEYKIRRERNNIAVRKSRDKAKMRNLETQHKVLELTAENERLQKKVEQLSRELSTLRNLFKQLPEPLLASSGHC
In short: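 Transiently transfected HepG2 (MRTU library, endogenous TF-driven promoters); 24 h dosing; total RNA → oligo(dT) RT → PCR → 6-FAM primer extension → HpaI digest → CE; fit bidirectionally vs DMSO.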

[3] = ATG_CMV_CIS: Attagene CIS-FACTORIAL HepG2 Assay for human CMV (Internal Marker) (AID 2282928); details: HepG2 CMV promoter reporter, transcription factor profiling; actives raise or lower the signal;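 further: endpoint acts as a background internal control marker rather than a target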
In short: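 Reporter transcripts from transfected HepG2 cells are isolated after 24 h of chemical dosing, reverse-transcribed and amplified. Fragments labeled with 6-FAM are cut with HpaI and quantified by capillary electrophoresis; DMSO defines baseline.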

[4] = ATG_DR4_LXR_CIS: Attagene CIS-FACTORIAL HepG2 Assay for human Liver X Receptor (LXR), DR4 submotif (AID 2282929); details: HepG2 Attagene DR4 cis-reporter, mRNA transcription; actives raise or lower the signal
In short: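 The endpoint is DR4-element-driven reporter transcripts after 24 h chemical exposure of transfected HepG2 cells. These were measured via RT-PCR and capillary electrophoresis, and gain or loss of signal was fitted relative to DMSO controls.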

[5] = biological target: Aryl hydrocarbon receptor (Homo sapiens) (UniProt P35869); assay: ATG_Ahr_CIS: Attagene CIS-FACTORIAL HepG2 Assay for human Aryl Hydrocarbon Receptor (Ahr) (AID 2282930); details: HepG2 AhR cis-factorial reporter transcription; actives raise or lower the signal
Sequence of Aryl hydrocarbon receptor (Homo sapiens) (P35869 whole entry, looked up): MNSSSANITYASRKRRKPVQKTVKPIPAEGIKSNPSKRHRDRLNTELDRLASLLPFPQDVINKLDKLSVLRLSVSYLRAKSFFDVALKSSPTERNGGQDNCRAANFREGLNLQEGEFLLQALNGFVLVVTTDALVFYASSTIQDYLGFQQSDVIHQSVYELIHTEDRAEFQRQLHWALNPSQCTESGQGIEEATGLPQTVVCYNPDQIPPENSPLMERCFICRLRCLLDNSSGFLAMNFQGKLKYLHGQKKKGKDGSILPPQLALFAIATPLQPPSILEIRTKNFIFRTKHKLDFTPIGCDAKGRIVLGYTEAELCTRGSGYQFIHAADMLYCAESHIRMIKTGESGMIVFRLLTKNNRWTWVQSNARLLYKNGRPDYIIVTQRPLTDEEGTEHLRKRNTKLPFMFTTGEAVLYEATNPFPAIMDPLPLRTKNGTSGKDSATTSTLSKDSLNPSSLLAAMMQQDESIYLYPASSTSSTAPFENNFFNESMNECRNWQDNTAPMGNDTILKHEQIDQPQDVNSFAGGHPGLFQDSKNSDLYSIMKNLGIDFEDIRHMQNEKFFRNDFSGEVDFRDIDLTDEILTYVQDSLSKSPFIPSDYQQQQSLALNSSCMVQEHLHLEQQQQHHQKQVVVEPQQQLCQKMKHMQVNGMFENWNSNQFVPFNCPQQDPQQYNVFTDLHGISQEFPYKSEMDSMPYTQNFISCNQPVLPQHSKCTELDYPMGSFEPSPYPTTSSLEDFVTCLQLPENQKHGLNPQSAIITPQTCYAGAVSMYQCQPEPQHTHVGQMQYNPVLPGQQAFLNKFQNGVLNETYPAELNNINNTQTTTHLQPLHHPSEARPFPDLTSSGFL
In short: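 Read-out: reporter mRNA quantified by RT-PCR with fluorescent primer extension and capillary electrophoresis. Human HepG2 liver cells carried transfected cis-promoter reporter units and were exposed to chemical for 24 h; gain or loss fitted relative to DMSO.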

[6] = ATG_AP_1_CIS: Attagene CIS-FACTORIAL HepG2 Assay for human Activator Protein 1 (AP-1) (AID 2282931); details: HepG2 Attagene cis-factorial AP-1 reporter mRNA; actives raise or lower the signal
In short: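 Readout is reporter transcript level from endogenous transcription factor activity, quantified by RT-PCR with fluorescent primer extension and capillary electrophoresis. Transiently transfected HepG2 cells, 24 h exposure. Curves fitted both directions versus DMSO.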

[7] = ATG_AP_2_CIS: Attagene CIS-FACTORIAL HepG2 Assay for human Activator Protein 2 (AP-2) (AID 2282932); details: HepG2 AP-2 cis-reporter, Attagene transcription factor profiling; actives raise or lower the signal
In short: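 Read-out: fluorescent reporter mRNA via RT-PCR and capillary electrophoresis, 24 h post-dose in transiently transfected HepG2. Endogenous factors drive cis-promoter reporters; gain or loss of signal fitted bidirectionally against DMSO.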

[8] = ATG_BRE_CIS: Attagene CIS-FACTORIAL HepG2 Assay for human Bone Morphogenetic Protein (BMP) Response Element (BRE) (AID 2282933); details: HepG2 BMP response element reporter, Attagene transcription factor profiling; actives raise or lower the signal
In short: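 Fluorescence-labelled reporter cDNA fragments, separated by capillary electrophoresis, gave the signal for this component of a 52-readout multiplex. HepG2 cells were transfected, exposed to chemicals for 24 h, and compared with DMSO using bidirectional fitting.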

[9] = biological target: Retinoic acid receptor alpha (Homo sapiens) (UniProt P10276); assay: ATG_DR5_RAR_CIS: Attagene CIS-FACTORIAL HepG2 Assay for human Retinoic Acid Receptor Alpha (RARE), DR5 submotif (AID 2282934); details: HepG2 Attagene cis-factorial RARE DR5 reporter, mRNA; actives raise or lower the signal
Sequence of Retinoic acid receptor alpha (Homo sapiens) (P10276 whole entry, looked up): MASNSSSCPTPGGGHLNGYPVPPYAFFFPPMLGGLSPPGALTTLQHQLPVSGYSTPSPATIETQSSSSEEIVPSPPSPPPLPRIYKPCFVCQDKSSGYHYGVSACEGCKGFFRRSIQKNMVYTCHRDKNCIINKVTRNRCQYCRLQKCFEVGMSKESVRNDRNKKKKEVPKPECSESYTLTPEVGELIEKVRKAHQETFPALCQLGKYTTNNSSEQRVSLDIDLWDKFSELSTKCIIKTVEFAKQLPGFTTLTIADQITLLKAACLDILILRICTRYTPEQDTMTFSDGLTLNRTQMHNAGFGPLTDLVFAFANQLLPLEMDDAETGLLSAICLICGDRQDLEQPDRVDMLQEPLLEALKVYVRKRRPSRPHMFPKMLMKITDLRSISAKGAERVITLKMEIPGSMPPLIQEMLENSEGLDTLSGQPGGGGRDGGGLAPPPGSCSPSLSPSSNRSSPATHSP
In short: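 Read-out: DR5-driven reporter transcript measured by RT-PCR, 6-FAM primer extension, HpaI digest and capillary electrophoresis. Human HepG2 liver cells carry transiently transfected cis-element reporter constructs; dosing lasts 24 h. Gain or loss of signal fitted against DMSO baseline.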

[10] = biological target: Transcription factor E2F1 (Homo sapiens) (UniProt Q01094); assay: ATG_E2F_CIS: Attagene CIS-FACTORIAL HepG2 Assay for human E2F Transcription Factor 1 (AID 2282935); details: HepG2 Attagene cis-reporter, E2F reporter RNA transcripts; actives raise or lower the signal
Sequence of Transcription factor E2F1 (Homo sapiens) (Q01094 whole entry, looked up): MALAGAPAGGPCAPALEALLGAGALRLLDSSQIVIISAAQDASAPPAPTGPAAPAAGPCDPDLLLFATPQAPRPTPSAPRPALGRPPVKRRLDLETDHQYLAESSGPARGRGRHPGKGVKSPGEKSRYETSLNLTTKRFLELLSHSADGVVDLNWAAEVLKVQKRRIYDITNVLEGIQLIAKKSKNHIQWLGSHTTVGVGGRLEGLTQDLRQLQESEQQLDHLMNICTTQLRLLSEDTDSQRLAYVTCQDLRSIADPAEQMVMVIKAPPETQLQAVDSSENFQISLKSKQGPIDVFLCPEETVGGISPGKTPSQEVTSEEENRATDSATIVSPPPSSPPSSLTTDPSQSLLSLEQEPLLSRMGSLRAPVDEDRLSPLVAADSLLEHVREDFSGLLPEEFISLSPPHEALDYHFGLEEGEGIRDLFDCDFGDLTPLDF
In short: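 Transient MRTU transfection of HepG2; 24 h compound exposure; RNA → oligo(dT) RT → PCR → FAM label → HpaI cut → CE fluorescence. Gain/loss of signal fit against DMSO.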

Measured: AC50

O=C(N[C@H](CO)[C@H](O)c1ccc([N+](=O)[O-])cc1)C(Cl)Cl
inactive: all assays above

COCc1nnc(-c2ccc[n+]([O-])c2)n1-c1c(Cl)c(Cl)cc2[nH]c(=O)c(=O)[nH]c12
inactive: all assays above

Nc1ccn([C@@H]2O[C@H](CO)[C@@H](O)[C@@H]2O)c(=O)n1
not listed: [9]
inactive: all other assays above

OC(Cn1cncn1)(Cn1cncn1)c1ccc(F)cc1F
not listed: [9]
inactive: all other assays above

CCCOc1ccc(S(=O)(=O)N2CCN(CC)CC2)cc1-c1nc2c(CC)n(Cc3ccccn3)nc2c(=O)[nH]1
active: [4] 150 µM
inactive: all other assays above

CCCCCCCCCC
not listed: [9]
inactive: all other assays above

COc1cc(C(C)C)c2c(c1)S(=O)(=O)N(COc1cc(=O)n3cccc(OCCN4CCCCC4)c3n1)C2=O
inactive: [5] | [7] | [8] | [10]
active: [1] 3.96 µM | [2] 3.74 µM | [3] 2.2 µM | [4] 0.643 µM | [6] 2.24 µM

c1ccc2cc3ccccc3cc2c1
not listed: [9]
inactive: all other assays above

C[C@@H](Oc1ccc(CNC(=O)c2cccnc2Oc2ccc3c(c2)OCO3)c(F)c1)C(=O)O
not listed: [9]
inactive: all other assays above

O=C(O)CO
not listed: [9]
inactive: all other assays above

Cc1nccn1-c1ccc(Sc2cccc(C3(C(N)=O)CCOCC3)c2)cc1
active: [1] 1.67 µM | [2] 1.94 µM | [3] 0.93 µM | [7] 8.08 µM
not listed: [9]
inactive: all other assays above

OC[C@H]1O[C@@H]2O[C@H]3[C@H](O)[C@@H](O)[C@@H](O[C@H]4[C@H](O)[C@@H](O)[C@@H](O[C@H]5[C@H](O)[C@@H](O)[C@@H](O[C@H]6[C@H](O)[C@@H](O)[C@@H](O[C@H]7[C@H](O)[C@@H](O)[C@@H](O[C@H]1[C@H](O)[C@H]2O)O[C@@H]7CO)O[C@@H]6CO)O[C@@H]5CO)O[C@@H]4CO)O[C@@H]3CO
active: [5] 33.5 µM
not listed: [8]
inactive: all other assays above

OCCC(F)(F)C(F)(F)C(F)(F)C(F)(F)F
not listed: [8] | [9]
inactive: all other assays above

CCCCCCCCCCCCCCO
inactive: [1] | [6]
active: [2] 74.3 µM | [3] 29.4 µM | [4] 78 µM | [5] 114 µM | [7] 166 µM | [10] 158 µM

C=CCc1cc(S(=O)(=O)c2ccc(O)c(CC=C)c2)ccc1O
active: [3] 27.9 µM | [4] 20.4 µM | [6] 23.2 µM | [8] 22.1 µM
not listed: [9]
inactive: all other assays above

O=S(=O)(O)CCC(F)(F)C(F)(F)C(F)(F)C(F)(F)C(F)(F)C(F)(F)F
not listed: [8]
inactive: all other assays above

NC(=O)NN=Cc1ccc([N+](=O)[O-])o1
active: [3] 17.2 µM | [6] 64.4 µM
not listed: [8] | [9]
inactive: all other assays above

CCCCCCOC(=O)CC(CC(=O)OCCCCCC)(OC(=O)CCC)C(=O)OCCCCCC
not listed: [8]
inactive: all other assays above

O=C(O)c1ccc2c(c1)nc(C(=O)NC1CCN(C3CC3)CC1)n2Cc1cc(-c2ccc(Cl)s2)on1
not listed: [9]
inactive: all other assays above

CCOc1ccc2[nH]cc(C(=O)NCc3ccccc3)c(=O)c2n1
active: [5] 4.77 µM
not listed: [8] | [9]
inactive: all other assays above
